# Assay results taken from PubChem BioAssay AID1851 (National Center for Advancing Translational Sciences (NCATS), 2009).
# Where “and” joins values, the source holds several entries; their conditions need not be identical. Equal values may be shown once. Among all 16,000 compounds or so, about 2,600 (16%) were called active. Not shown: some 20% with an inconclusive outcome. The list is a sample of the results. Values without a mark were called inactive. Calls follow the shape of the dose curve; as a rule, active = well fitted curve in the direction sought with a large enough effect; inconclusive = small, poorly fitted or top-dose-only effect, or effect the other way; inactive = no such curve, though single readings can be large or run the other way.
# Molecular target: Cytochrome P450 2D6 (Homo sapiens) (UniProt P10635)
# Sequence (P10635 whole entry, looked up): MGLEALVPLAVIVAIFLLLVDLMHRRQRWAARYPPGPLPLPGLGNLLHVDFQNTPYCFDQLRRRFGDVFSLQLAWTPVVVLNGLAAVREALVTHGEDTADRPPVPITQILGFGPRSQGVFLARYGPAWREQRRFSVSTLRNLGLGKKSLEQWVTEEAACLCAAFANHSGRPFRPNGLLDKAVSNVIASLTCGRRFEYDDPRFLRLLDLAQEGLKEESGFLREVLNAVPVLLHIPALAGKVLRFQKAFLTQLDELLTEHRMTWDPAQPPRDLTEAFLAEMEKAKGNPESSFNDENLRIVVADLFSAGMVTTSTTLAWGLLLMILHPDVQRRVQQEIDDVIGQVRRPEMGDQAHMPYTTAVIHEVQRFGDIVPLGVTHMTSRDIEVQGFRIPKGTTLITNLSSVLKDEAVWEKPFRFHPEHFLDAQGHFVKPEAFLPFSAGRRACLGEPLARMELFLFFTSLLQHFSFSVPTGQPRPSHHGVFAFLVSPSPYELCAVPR
# Assay: Cytochrome panel assay with activity outcomes
# Settings: recombinant CYP, pro-luciferin dealkylation, luminescence, p450-cyp2d6; series mostly up to 57.1 µM; activity, negative = inhibition: at the top concentration
# % is scaled to controls: 0 for no effect and ±100 for the full control effect.
Structure (SMILES),"activity, negative = inhibition",AC50
Cc1noc(NC(=O)Nc2ccccc2F)c1C#N,0.368% [at 11.4 µM],–
Cc1ccc(Cn2cccc(NC(=O)NCc3ccccc3)c2=O)cc1,3.4%,–
O=c1[nH]c2[nH]c(=S)[nH]c(=S)c2[nH]1,-8.17% [at 11.4 µM],–
Cc1ccc(-n2cnc(=O)c3cccnc32)cc1,1.45%,–
Cc1ccc(-n2c(-c3ccccc3)cc(=O)nc2C)cc1,32.4%,–
Cn1cccc1C(=O)N1CCC[C@@]2(CCN(c3ccncc3)C2)C1,-6.49%,–
COCCNc1ccnc(-c2c(C)noc2C)n1,4.32%,–
O=S(=O)(C=C(c1ccccc1)c1ccccc1)c1ccccc1,-14.5%,–
O=C(CSc1nnnn1-c1ccccc1)NCc1cccs1,–,2.51 µM (active)
Cn1cccc1C(=O)N1CCC2(CCCN(c3cccc(-c4ccccc4)c3)C2)CC1,-7.33%,–
Cc1cccc(C(=O)NC2CCN(C(=O)N3CCOCC3)CC2)c1,2.68%,–
CCOP(=O)(OCC)c1nc(/C=C/c2ccccc2)oc1NCc1ccccc1,-19.8%,–
CN1CCN(c2ncc3nc(-c4cc(F)cc(F)c4)c(=O)n(CCc4ccccc4)c3n2)CC1,-8.55%,–
COc1ccc2c(c1OC)C(=O)O[C@@H]2[C@H]1c2c(cc3c(c2OC)OCO3)CCN1C,0.746%,–
CC(/C=N/n1c(-c2cccnc2)n[nH]c1=S)=C\c1ccccc1,–,7.08 µM (active)
CCN(CC)c1ccc(NC(=O)c2cccc(F)c2)c(C)c1,-21.3%,–
c1ccc(-c2nc3ccccn3c2NCc2ccc3c(c2)OCO3)cc1,–,3.98 µM (active)
O=C(Nc1cccn(Cc2ccc(F)cc2)c1=O)NC1CCCCC1,-13.3%,–
CCc1cccc2c3c([nH]c12)[C@@](CC)(CC(=O)O)OCC3,8.03% [at 25.6 µM],–
COc1ccccc1CN1CCCC2(CCN(C(=O)c3cccn3C)CC2)C1,–,3.16 µM (active)
CC(C)C(C(=O)NCC1CCCO1)N(Cc1ccco1)C(=O)CNS(=O)(=O)c1ccc(F)cc1 (stereo unspecified),-2.69%,–
Cc1nc(-c2cccnc2)sc1C(=O)Nc1ccc(Cl)cc1,–,15.8 µM (active)
O=C(O)[C@@H]1CS[C@@]2(CCCN(Cc3ccccc3)C2)N1,-2.15% [at 11.4 µM],–

Structure (SMILES),"activity, negative = inhibition",AC50
Oc1cc(O)c2c(c1)O[C@H](c1ccc(O)c(O)c1)[C@@H](O)[C@@H]2c1c(O)cc(O)c2c1O[C@@H](c1ccc(O)c(O)c1)[C@H](O)C2,-5.15% [at 11.4 µM],–
Cc1noc(C)c1-c1cncnc1NC1CC1,-5.38%,–
C[C@@H](CCc1ccccc1)NC[C@H](O)c1ccc(O)c(C(N)=O)c1,–,3.98 µM (active) and 2 µM (active)
CN(C)[C@H]1C(=O)C(C(=O)NCN2CCCC2)=C(O)[C@]2(O)C(=O)C3=C(O)c4c(O)cccc4[C@@](C)(O)[C@H]3C[C@@H]12,-6.78% [at 25.6 µM],–
O=C(Oc1ccccc1)N1CCC[C@@]2(CCN(c3ncccn3)C2)C1,1.35%,–
COC(=O)c1[nH]c2cccc(OC)c2c1NC(=O)CN(C)CC1OCCO1,4.53%,–
CCNc1ncc2nc(C)c(=O)n(Cc3cccs3)c2n1,-10.2%,–
Cc1cc(C(=O)Nc2c(C)n(C)n(-c3ccccc3)c2=O)c2ccccc2n1,6.28%,–
CC(=O)N1CC(=O)N(OCc2ccccc2)C1c1ccc(Cl)cc1Cl (stereo unspecified),0.615%,–
O=C(NNC(=S)Nc1ccccc1)C1CC1,12.2%,–
COc1cc(/C=C(\C#N)C(=O)c2ccc(O)c(O)c2)cc(I)c1O,-8.81%,–
COc1ccc(-c2noc(N(C)CC(=O)Nc3cccc(C(F)(F)F)c3)n2)cc1,–,35.5 µM (active)
O=C(O)c1ccc(OCc2ccccc2)c(Cl)c1,4.91% [at 11.4 µM],–
Cc1cc(SCC(=O)c2cccs2)nc2c(C)cccc12,-6.27%,–
O=c1[nH]c(=O)n(Cc2ccco2)c2c1C(C(F)(F)F)(C(F)(F)F)N=C(CCC1CCCCC1)N2,-3.9%,–
Brc1ccc2cccnc2c1,22%,–
COc1ccc(NC(=O)N2CC3(CCN(C(=O)c4csnn4)CC3)C2)cc1,2.53%,–
CCN1CCN(C(=O)N[C@H](C(=O)N[C@@H]2C(=O)N3C(C(=O)O)=C(CSc4nnnn4C)CS[C@@H]23)c2ccc(O)cc2)C(=O)C1=O,1.55% [at 25.6 µM],–
Nc1ccccc1S[C@@H](C[N+](=O)[O-])c1ccc2c(c1)OCO2,–,3.98 µM (active)
N[C@@H](Cc1ncccn1)C(=O)O,-1.91% [at 11.4 µM],–
CC(=O)c1c(N2CCC(C(N)=O)CC2)nc(=S)n(-c2ccccc2)c1C,17.6%,–
CCN1C(=O)[C@H]2[C@H]3[C@H](O)[C@H](O)C/C(=N/NC(=O)OCc4ccccc4)[C@H]3CC[C@@H]2C1=O,1.32% [at 11.4 µM],–
COc1cc2c(cc1OC)CN(C(=S)Nc1ccccc1)CC2,6.67%,–

Structure (SMILES),"activity, negative = inhibition",AC50
Nc1ccccc1Nc1ccccc1,–,22.4 µM (active)
CCOc1ccc(NC(=O)CCNS(=O)(=O)c2ccc3c(c2)c(=O)n(C)c(=O)n3C)cc1,6.62%,–
Cn1nc(-c2ccccc2)c(C(=O)Nc2ccc(Cl)cc2)c1Cl,18.7%,–
COc1ccc(Oc2ncc3nc(-c4cccs4)c(=O)n(Cc4cccc(OC)c4)c3n2)cc1,-14.7%,–
C1CCC(C(C[C@@H]2CCCCN2)C2CCCCC2)CC1,–,0.501 µM (active)
CC(C)C(=O)N[C@@H]1CCCN1C(=O)/C=C\c1ccccc1,-16.8% [at 11.4 µM],–
CCSc1nnc(-c2ccc(Cl)cc2)c2ccccc12,-23%,–
Cn1c(=O)c2[nH]c(/N=N\N3CCN(CCO)CC3)nc2n(C)c1=O,3.89% [at 11.4 µM],–
COC(=O)c1cccc(C(=O)Nc2ccc(C)cc2)n1,-7.78%,–
COc1cccc(C2=NOC(C(=O)Nc3cccnc3)C2)c1 (stereo unspecified),–,11.2 µM (active)
O=CN[C@@H](Cc1cnc[nH]1)C(=O)O,-4.29% [at 11.4 µM],–
CSc1nsc(SC)c1NC(=O)Nc1ccccn1,20.4%,–
O=C(NNC(=O)c1ccncc1)c1ccncc1,-4.63% [at 11.4 µM],–
Cc1cc([N+](=O)[O-])c(C)c(Br)c1C,-1.18% [at 11.4 µM],–
NS(=O)(=O)c1ccc(N=Nc2ncccc2O)cc1,-13% [at 11.4 µM],–
O=c1cnc2cnc(N3CCOCC3)nc2n1CCc1ccccc1,-11%,–
Cc1ccccc1CS(=O)(=O)Cc1ccc(C(=O)NCc2cccnc2)o1,–,10 µM (active)
NS(=O)(=O)c1nc(S(=O)(=O)O)c2[nH]cnc2n1,10.8% [at 11.4 µM],–
Nc1nc(Cl)nc2c1ncn2[C@@H]1O[C@@H](COP(=O)(O)OP(=O)(O)OP(=O)(O)O)[C@@H](O)[C@H]1O,-0.437%,–
O=C(N/N=C/c1ccc([N+](=O)[O-])o1)c1cc(-c2ccncc2)nc2ccccc12,–,14.1 µM (active)
CC(C)NC(=O)N1CC2(CCN(S(=O)(=O)c3ccccc3)CC2)C1,0.223%,–
CCN1CCC[C@H]1CNC(=O)c1cc(S(N)(=O)=O)ccc1OC,-18.3% [at 25.6 µM],–
O=c1c(-c2cc(F)cc(F)c2)nc2cnc(N3CCOCC3)nc2n1C[C@H]1CCCO1,5.97%,–

Structure (SMILES),"activity, negative = inhibition",AC50
O=C(O)[C@@H](O)[C@@H](O)[C@@H](O)[C@@H](O)c1nc2ccccc2s1,-1.94% [at 11.4 µM],–
O=C(Nc1ccc(S(=O)(=O)N2CCCC2)cc1)c1ccc(CN2CCOCC2)cc1,–,5.01 µM (active)
CC(C)(S)[C@H](N)C(=O)O,14.1% [at 11.4 µM],–
O=C(N/N=C/c1ccc2c(c1)OCO2)/C(=C/c1ccc2c(c1)OCO2)NC(=O)c1ccccc1,-19.8%,–
Cc1cc(Cl)ccc1Oc1ncnc2oc(-c3ccccc3)cc12,2.71%,–
COc1cc(NC(=O)C2CCN(S(=O)(=O)c3cccc4nonc34)CC2)cc(OC)c1,–,0.562 µM (active)
CN1CCC2(CC1)CCN(C(=O)c1ccncc1)CC2,-9.34%,–
Cc1c(-c2c(C#N)c(N)nc3c2CCCCCC3)cnn1C,-4.87%,–
O=C(O)CCC(=O)CCC(=O)c1ccccc1,-15.9%,–
COc1cccc(C2=NOC(C(=O)Nc3ccc(OC)c(OC)c3)C2)c1 (stereo unspecified),8.04%,–
Cc1[nH]c(N)nc(=S)c1CCC(=O)O,5.35% [at 11.4 µM],–
CC(C)n1c(O)c(/C=C2\C=Nc3ccccc32)sc1=Nc1ccccc1,-18%,–
CC(C)(C)c1cc2c(O)c(c1)Cc1cc(C(C)(C)C)cc(c1O)Cc1cc(C(C)(C)C)cc(c1O)Cc1cc(C(C)(C)C)cc(c1O)Cc1cc(C(C)(C)C)cc(c1O)Cc1cc(C(C)(C)C)cc(c1O)Cc1cc(C(C)(C)C)cc(c1O)Cc1cc(C(C)(C)C)cc(c1O)C2,12.2% [at 11.4 µM],–
O=S(=O)(NCc1cc(-c2ccccc2Cl)no1)c1ccc(Cl)cc1,–,12.6 µM (active)
COc1ncc2nc(CCc3ccccc3)c(=O)n(-c3ccccc3)c2n1,-10.4%,–
COc1cccc(-c2cc(NCc3cccs3)ncn2)c1,–,12.6 µM (active)
CC(C)N=C(Nc1ccc(Cl)cc1)c1cccnc1,-0.649%,–
CCc1ccc(C(=O)COC(=O)c2cccc(N3C(=O)c4c(C)nc5ccccc5c4C3=O)c2)cc1,0.173%,–
CCOc1ccccc1C1C(C#N)=C(N)Oc2n[nH]c(CC)c21 (stereo unspecified),-15.4%,–
CCN(CC)C(=O)CSc1nnc(-c2ccco2)n1N,-28.2%,–
Nc1ncnc2c1ncn2C1CCCC1,8.79%,–
COc1ccc(-n2c(CNC(=O)c3cc(OC)c(OC)c(OC)c3)n[nH]c2=S)cc1,-2.75%,–
